NADH enzymes: inhibitors of enzymes used to reach an NAD/NADH endpoint; coupled PK/LDH NADH assays, four targets; IC50, µM (doses to about 10 µM); hit rate 0.02% among 65,000;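 active means single-dose screening hits from any of four coupled enzyme assays that gave an IC50 when retested across doses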;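 further: the DPM-DC format reads NADH fluorescence rather than 340 nm absorbance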
Spn PMK inh: blocks S. pneumoniae phosphomevalonate kinase | inhibition, % at 10 µM | purified PMK, PK/LDH-coupled NADH absorbance 340 nm | hit rate 0.49% among 65,000;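 active means top-ranked compounds by inhibition in the single 10 µM screen, taking a fixed number of the strongest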
Fluor 339 460: intrinsic fluorescence of library compounds, ex339/em460 – biochemical, MLSMR library, data from DPM-DC assay, artefact control, profiling panel; fluorescence fold increase at 10 µM; compound autofluorescence, ex339/em460 nm, NADH buffer; active compounds read high; 1 = no-compound wells, NADH background; hit rate 5.5% among 65,000;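 active means at 10 µM, mean starting fluorescence two-fold or more over control wells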;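 further: signal is the first read of a kinetic run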
Abs 340nm: compounds absorbing at 340 nm; compound absorbance at 340 nm, fold over control; fold change at 10 µM; 65,000 tested, under 10 active;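 active means at 10 µM dose, initial 340 nm absorbance at least 2 fold that of control wells; inactive means change under 2 fold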;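 further: initial absorbance extrapolated from kinetic A340 decline of NADH oxidation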
Spn MK inh: blocks S. pneumoniae mevalonate kinase | purified MK, PK/LDH-coupled NADH absorbance 340 nm | inhibition, % at 10 µM | hit rate 0.48% among 65,000;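 active means ranked among the strongest by inhibition in the single 10 µM screen, a fixed top-ranked set picked for dose follow-up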
Spn DPM-DC inh: inhibitors of Streptococcus pneumoniae diphosphomevalonate decarboxylase. purified DPM-DC, PK/LDH coupled NADH fluorescence. calls only at 10 µM. hit rate 0.49% among 65,000;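 active means the 320 compounds with the highest percent inhibition in the single-dose primary screen, excluding strongly autofluorescent ones, cut at about 32% in these data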;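 further: kinetic rate of NADH fluorescence loss reporting ADP formed by the decarboxylase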
Each line names hits and unclear results; the compound was inactive in the other large screens. Shown are actives, neighbours in structure and some others; about 6.5% of the full set was active somewhere.

CCC(=O)Nc1nnc(Sc2ccc(N(C)C)cc2)s1	Spn DPM-DC inh active
Cc1cccc(-n2nc3c(c2NC(=O)c2ccco2)CSC3)c1C	Spn PMK inh 25.0
COc1ccc(-c2cc(C(=O)Nc3cc(C)n(Cc4ccc(Cl)cc4)n3)no2)cc1OC	Fluor 339 460 2.2
CCCCCNC(=O)CCCCn1c(=O)[nH]c2cc(OCC)c(OCC)cc2c1=O	Fluor 339 460 2.1
CN(CCc1ccccn1)S(=O)(=O)c1ccccc1F	none
CC(C)n1c(=N)c(C(=O)NCCc2ccccc2)cc2c(=O)n3ccccc3nc21	Fluor 339 460 5.06 (not shown: Spn DPM-DC inh)
CC(C)CN(C(=O)COC(=O)c1cc2c(s1)CCC2)C1CCS(=O)(=O)C1 (stereo not given)	none
COc1cc2cc(CN(C(=O)NC3CCCCC3)C3CCCC3)c(=O)[nH]c2cc1OC	Fluor 339 460 3.9 (not shown: Spn DPM-DC inh)
Cc1nn(Cc2ccc(Cl)cc2Cl)c(C)c1NC(=O)c1nc2n(n1)C(C(F)F)CC(C)N2 (stereo not given)	none
Cc1cc(NCc2ccco2)nc2cc(O)ccc12	Fluor 339 460 2.15 (not shown: Spn DPM-DC inh)
COC(=O)c1[nH]c2ccc(C)cc2c1NC(=O)CN1CCN(c2ccc(F)cc2)CC1	Fluor 339 460 2.2
O=C(c1coc(=O)c(Br)c1)N1CCOCC1	none
Cc1ccc(C2CC(=O)NC3=C2C(=O)CCC3)cc1Br (stereo not given)	none
COc1cccc(-c2cc(C(=O)Nc3ccccc3SC)no2)c1	none
CC(C)(C)NCc1cccn1-c1sc2c(c1C#N)CCCC2	Spn MK inh 49
O=C(CN1C(=O)C2C3C=CC(C3)C2C1=O)N1CCc2ccccc2C1 (stereo not given)	none
CCCc1cc(C(=O)Nc2cc(OC)c(Cl)cc2OC)no1	none
O=c1n(CCCN2CCN(c3cccc(Cl)c3)CC2)nc2ccccn12	Fluor 339 460 2.4 (not shown: Spn DPM-DC inh)
Cc1ccc(CNC(=O)CN(C)S(=O)(=O)c2cccc3cccnc23)cc1	none
O=C1c2oc3ccccc3c(=O)c2C(c2ccc(Cl)cc2)N1c1ncccn1 (stereo not given)	none
COc1ccc(CN(C(=O)CSc2nnc(-c3ccccc3F)o2)c2ccc(F)cc2)cc1	none
Cc1nc2ccccc2n1-c1nc(-c2ccco2)cc(C(F)(F)F)n1	none
COc1cccc(C(=O)N2CCN(S(=O)(=O)Cc3ccccc3)CC2)c1OC	none
CCOc1nc(-c2ccccc2)ccc1-c1noc(-c2ccco2)n1	Fluor 339 460 2.6
COc1ccc(OC)c(NC(=O)c2c(NC(=O)CNCc3ccco3)sc3c2CCC3)c1	Fluor 339 460 2.3 (not shown: Spn DPM-DC inh)
Cc1ccc(-c2nc(C(=O)NC3CCCCCC3)no2)cc1	none
CCc1cc2c(CN3CCN(CC)CC3)cc(=O)oc2cc1O	Fluor 339 460 3.8 (not shown: Spn DPM-DC inh)
CC(C)Cn1c(N)c(S(=O)(=O)c2cccs2)c2nc3ccccc3nc21	Fluor 339 460 3.86 (not shown: Spn DPM-DC inh)
CCOC(=O)CCn1cc(F)c(=O)n(Cc2ccccc2)c1=O	none
Cc1cccc(OCCCCCn2ccnc2)c1	Spn MK inh 48
COCCN1C=C(C(=O)OC)C(c2ccc(OC)c(OC)c2)C(C(=O)OC)=C1	Fluor 339 460 2.2 (not shown: Spn DPM-DC inh)
CC(=O)NCCc1cc2ccc(C)c(C)c2[nH]c1=O	none
CSc1nc(NC(C)=O)nc(C)c1Cl	none
CCOC(=O)Cc1c(C)nc2c(-c3cccc(Br)c3)c[nH]n2c1=O	Fluor 339 460 2.17 (not shown: Spn DPM-DC inh)
Cc1cccc(-n2ncc(C#N)c2N)c1	none
COc1cc2cc(CN(C(=O)Nc3ccccc3)C3CCCC3)c(=O)[nH]c2cc1OC	Fluor 339 460 3.21 (not shown: Spn DPM-DC inh)
Cc1cc(N2CCC(N(C)C3CCCC3)CC2)nc2cc(O)ccc12	Fluor 339 460 2.2 (not shown: Spn DPM-DC inh)
C=COC(=O)CSc1nc(-c2cccs2)ccc1C#N	Fluor 339 460 2.07
CN(C)c1ccc(-c2nn3c(-c4ccc(Cl)cc4)nnc3s2)cc1	none
CC1=CC(c2ccccc2)n2nc(N3C(=O)C4CC=CCC4C3=O)nc2N1 (stereo not given)	Fluor 339 460 2.3 (not shown: Spn DPM-DC inh)
CCn1c2ccccc2c2nnc(SCc3cc(=O)n4ccsc4n3)nc21	none
Cc1ccc2cc(CN(C)C(=O)C3CCCO3)c(=O)[nH]c2c1 (stereo not given)	none
O=c1c2ccccc2nc2n1CCCCC2	none
COc1ccc(C(=O)N2CCN(C(=O)CC(C)C)CC2)cc1OC	none
COc1ccccc1NC(=O)c1c(NC(=O)c2ccco2)sc2c1CCC2	Fluor 339 460 2.3 (not shown: Spn DPM-DC inh)
CCOC(=O)c1oc2nc(C(C)C)c3c(c2c1N)CCC3	Fluor 339 460 3.8 (not shown: Spn DPM-DC inh)
COC(=O)c1ccc(C(=O)OC)c(NC(=O)CCc2ccc(C)o2)c1	none
O=C1CC(N2CCN(c3nc4ccccc4s3)CC2)C(=O)N1Cc1cccs1 (stereo not given)	none
CC(=O)Nc1cc(S(=O)(=O)C(F)(F)F)ccc1Cl	none
O=C1CCCC2=C1C1(CCCCC1)N=C(Nc1nc3ccccc3s1)N2	Fluor 339 460 2.3
CCOC(=O)N1CCN(C(=O)C2CCCN(S(C)(=O)=O)C2)CC1 (stereo not given)	none
COc1ccccc1NC(=O)CC1Nc2ccccc2NC1=O (stereo not given)	none
Cn1c2ccccc2c(=O)n2c(=O)c3ccccc3cc12	Fluor 339 460 2.38
COC(=O)c1cc(=O)nc2sc(-c3cccs3)nn12	Fluor 339 460 2.7 (not shown: Spn DPM-DC inh)
O=C(CSc1nnc(Cn2c(=O)sc3ccccc32)n1-c1ccccc1)Nc1nccs1	none
CC1CCN(C(=O)CSc2nnc(Cc3cc(=O)[nH]c(=O)[nH]3)n2-c2ccc(Cl)cc2)CC1	none
CCn1c(=O)c2cc(C(=O)N3CCOCC3)sc2c2ccccc21	Fluor 339 460 2.1 (not shown: Spn DPM-DC inh)
Cc1c(O)c(CN2CCCCC2)cc2c3c(c(=O)oc12)CCC3	Fluor 339 460 2.48 (not shown: Spn DPM-DC inh)
c1ccc(-c2noc(-c3ccco3)n2)nc1	none
Cc1nn(-c2ccccc2)c(N2CCCC2)c1/C=N/n1cnc2scc(-c3ccccc3)c2c1=O	Fluor 339 460 3.5
CC(C)(Oc1ccc(Cl)cc1)C(=O)Nc1ccc2oc(-c3ccncc3)nc2c1	Fluor 339 460 3.4 (not shown: Spn DPM-DC inh)
Cc1c(S(=O)(=O)Nc2cccc(Cl)c2)c(=O)n(C)c(=O)n1C	Spn MK inh 55.0
NC(=O)C1CCN(c2nc(-c3ccccc3)nc3ccccc23)CC1	none
CC(C)Cc1cc(C(=O)O)n[nH]1	Fluor 339 460 2
COc1ccc2[nH]c(=O)c(CN(C(=O)c3ccccn3)C3CCCCC3)cc2c1	Fluor 339 460 2.9
CN(C)c1ccc(-c2nnn(CC(=O)Nc3ccccc3N3CCOCC3)n2)cc1	none
O=c1c2c(nc3cc(-c4ccccc4)[nH]n13)CCC2	Fluor 339 460 3.4
Cc1ccccc1OCCCCCn1ccnc1	none
O=c1[nH]c(NCCO)nc2c1C1(CCCCC1)Cc1ccccc1-2	Fluor 339 460 3.9 (not shown: Spn DPM-DC inh)
N#Cc1cc2c(=O)n3ccccc3nc2n(CCCn2ccnc2)c1=N	none
CCOc1cc2[nH]c(=O)n(CCCCC(=O)NCc3ccco3)c(=O)c2cc1OCC	none

Compound activity (PubChem BioAssay)
